Test results as given in the OligoGym collection.

What follows are sequences tested against FABP9 (assay: pooled miR-30 sensor sort-seq; sequence = guide strand). Settings: shRNA.
Also: reference of the scale not given here.

Sequence	sensor-assay potency score (higher = more potent)
TTCTTTTGATTGTTGTCTCTTT	-0.11
TAGTGTCCTGGAAAGAACTTTC	-1.06
TTTCTTTTGATTGTTGTCTCTT	0.171
TTAGTGTCCTGGAAAGAACTTT	-0.461
TATGGTGCTCTTTACTTTCCGG	-0.345
TTTTGGACGTGAATCATTGAGC	-0.43
TTTACTTTCCGGTTGTCTGCTG	0.767

What follows are sequences tested against FAM103A1 in the same assay as above. Settings: shRNA.

Sequence	sensor-assay potency score (higher = more potent)
TCTACTAGCAAACATCTCTTCA	-0.435
ATAATGTCCATATTGCTGGGGA	-0.0469
TACTAGCAAACATCTCTTCAAA	-1.05
TTTCTGTGAATCTACTAGCAAA	-1.27
TTGTCATTTTCTGTGAATCTAC	-0.838
AACATCTCTTCAAACTTTGGAA	-0.553
TTTTCTGTGAATCTACTAGCAA	-0.323
TTGTCTTGCAACCGATTGCCTC	-1.09
TTCTTGTCTGTGTTGCGGGTAG	-0.368
ATCTACTAGCAAACATCTCTTC	-0.234
TGTCTGTTGTCTTGCAACCGAT	-1.2

These sequences were tested against FAM111A in the same assay as above. Settings: shRNA.

Sequence	sensor-assay potency score (higher = more potent)
TATGTGGTTATCTTCCTTCTGC	-0.217
TTACATTTTTCATTGACTGAGT	-0.373
TTTCCAATCATCATTCTCCAGA	-0.625
TTGTTCTCTCAACACACAGGTG	-0.868
TTCATATCTTGGTTTCTCCTGT	0.306
TTCTAATTCATCAACTGGCTGG	0.174
TTGAGAGCCATATATAAGCTAC	-0.708
TTTCCTTGTCTTTTAGCTCTTC	0.0612
TTTGAGATCATTTCTAATCAAG	-0.737
TATCTCTTTTCTGACAGCCTGG	-0.766
TCTTTTCTCAACCTCAACCTGA	-0.463
TACTCTTTGATTCCTTCTGTGC	-0.506

What follows are sequences tested against FAM113A in the same assay as above. Settings: shRNA.

Sequence	sensor-assay potency score (higher = more potent)
TGGAAGTGGACCATGTCGCTTC	-0.111
TTCCAGAACATCCTCAAGGTAC	-0.46
TTGTTGTGTAGCAGCTGCTGGA	-0.714
TAGCTCTCCATTGAGCAGCGAC	-1.09
TTGATGATCACCAGGTCCGGGG	-0.983
TTGAGCAGCGACCATATCTGGA	-0.708
TCTCTCTGAGTGTCTGAGCCGC	-0.879
TTCAACCACATCCCGCCGCAGG	-1.27
TAGCACTGTAGAAGTTCCCTTC	0.54
TTTCTGGAGCAAGAGCACCAGG	-1.16
